# HCV inh – qHTS Assay for Inhibitors of Hepatitis C Virus (HCV); 340,000 tested, 3.4% active; AID 651820, 2012; Potency, µM (titrated, usually from 41.8 µM), without a hit: at the highest dose activity change, negative = inhibition, actives largely listed as inhibitors; Huh7.5.1 HCVcc-Cre infection, luciferase reporter, 44 h; active = well fitted inhibition curve with a large enough effect; inconclusive = small, poorly fitted or top-dose-only effect, or another doubt; inactive = no such curve, though single readings can be large or run the other way; also: potency is read from the fitted curve at half-maximal effect
#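 Compounds are dispensed onto cells plated 4 h earlier at 1,000 per well, with HCVcc-Cre virus (about 0.5 moi) added next. Following 44 h of culture, luminescent signal is measured for 15 sec after 15 min with substrate at room temperature.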
# Vaccinia mCherry – qHTS for Stage-Specific Inhibitors of Vaccinia Orthopoxvirus: mCherry Reporter Primary qHTS | 310,000 tested, 0.63% active | AID 720579, 2013 | Potency, µM (top dose mostly 36.5 µM), without a hit: at the top dose activity change, negative = inhibition, actives largely listed as inhibitors | Vaccinia virus mCherry reporter infection, fluorescence; calls by dose curve; tested in A549 cells; also: potency is read from the fitted curve at half-maximal effect; nearly all actives have a fitted effect of over 35% in size
# HCMV inh – qHTS Assay for inhibitors of the human cytomegalovirus (HCMV); HFF cells, HCMV-luciferase reporter, 72 h; stronger effect = lower value; activity change, negative = inhibition, % at 57.5 µM; 410,000 tested, 4.5% active; AID 1259415, 2018; in the data active = activity change below about -60%; inconclusive = no clear call, values can overlap the other calls; inactive = above about -39%
#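 Steps: HFFs plated, 16 h 37C; compounds added; HCMV-luciferase added to MOI 1 PFU/cell; 72 h 37C; OneGlo reagent, 5 min room temperature; luminescence read, normalized to controls.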
# MARV entry inh – qHTS for inhibitors of binding or entry into cells for Marburg Virus. Marburg virus pseudotyped entry inhibition, cell reporter. Potency, µM (series often up to 37.8 µM), for the others: at the top dose activity change, negative = inhibition, hits mostly inhibitors. 300,000 tested, 1.8% active. AID 540276, 2011; calls by dose curve; tested in HEK293 cells; also: potency is read from the fitted curve at half-maximal effect
# LASV entry inh – qHTS for Inhibitors of binding or entry into cells for Lassa Virus | Lassa virus pseudotype entry inhibition, cell reporter | Potency, µM (doses to about 37.9 µM), without a hit: top-dose activity change, negative = inhibition, actives largely listed as inhibitors | 300,000 tested, 1.2% active | AID 540256, 2011; calls by dose curve; tested in HEK293 cells; also: potency is read from the fitted curve at half-maximal effect; nearly all actives have a fitted effect of over 50% in size
# VACV Venus inh – qHTS for Stage-Specific Inhibitors of Vaccinia Orthopoxvirus: Venus Reporter Primary qHTS; Potency, µM (titrated, usually from 36.5 µM), without a hit: at the highest dose activity change, negative = inhibition, most hits filed as inhibitors; 330,000 tested, 0.46% active; Vaccinia virus Venus reporter expression, fluorescence; calls by dose curve; tested in A549 cells; also: potency is read from the fitted curve at half-maximal effect; nearly all actives have a fitted effect of over 30% in size
# * marks the source's active call; other numbers are inactive results; i = inactive; ? = inconclusive; / = not tested or not shown; ! = repeats disagree; [ ] = remark or other dose. Rows were chosen to be rich in hits. Some 7.8% of all compounds tested hit in one or more screens of this group. % is scaled to controls: 0 for no effect and ±100 for the full control effect.
SMILES,HCV inh,Vaccinia mCherry,HCMV inh,MARV entry inh,LASV entry inh,VACV Venus inh
CC(C)(O)C#Cc1ccc(C(=O)NCCN2Cc3ccccc3OC(c3ccccc3F)C2)o1 (stereo not given),/,-10%,/,/,/,1%
CC(C)C(=O)N[C@@H]1CCCN1C(=O)C=Cc1ccccc1,/,/,/,-47%[14.2 µM],0%[14.3 µM],/
CC(C)c1ccc(/C=N/NC(=O)c2nnn(-c3nonc3N)c2CSC2=NCCS2)cc1,11µM*,?,-21,-45%,?,?
CCOC(=O)c1cc(-c2ccc(C)cc2)n(CCC(=O)Nc2ccc(C(C)C)cc2)c1C,/,-12%,-27,?,/,-9%
NC(=S)N/N=C\c1c2ccccc2cc2ccccc12,13µM*,?,-24,?,13%,?
O=C(NCCN1CCCC1)c1ccc(Cn2c(=S)[nH]c3cc4c(cc3c2=O)OCO4)cc1,?,/,19,?,15%,/
COc1ccc(S(=O)(=O)Nc2ccc3c(c2)N(C(C)=O)CCC3)cc1OC,28%,-2%,-3,3%,6%,-10%
CCCCCCc1cc2cc(-c3nnc(-c4ccccc4OC)o3)c(=O)oc2cc1O,-7%,?,-74*,?,?,-15%
CC(C)NC(=O)c1ccccc1NC(=O)/C=C/c1ccc([N+](=O)[O-])cc1,11µM*,/,9,-8%,24%,/
Cc1cc(C)cc(NC(=O)CN2C(=O)CCc3cc(S(=O)(=O)N4CCCCC4)ccc32)c1,/,?,2,/,1%[46.1 µM],-28%
CCOC(=O)C1CCN(S(=O)(=O)c2c(Cl)ccc3nonc23)CC1,/,/,-113*,/,/,/
COc1ccccc1NC(=O)Nc1nc(CC(=O)N2CCN(c3ccc(F)cc3)CC2)cs1,11µM*,?,-23,11µM*,?,-28%
Cc1cccc2[nH]c3c(N4CCN(C(=O)c5ccco5)CC4)ncnc3c12,-35%,/,/,-20%,1%,/
COc1ccccc1NS(=O)(=O)c1ccc2oc(SCc3ccc(F)cc3)nc2c1,35µM*,-25%,-37,?,?,-19%
C=CCn1c(=NC(=O)c2ccc(S(=O)(=O)N3CCc4ccccc4C3)cc2)sc2cc(S(N)(=O)=O)ccc21,?,?,-65*,?,?,-24%
COc1ccc(-c2nc(Cn3c(SCc4ccc(C)cc4)nc4cccnc43)c(C)o2)cc1OC,/,-28%,-98*,/,?,-24%
CCCCCCCN(C(=O)CCl)c1cccc(C)c1,13µM*,-18%,-86*,3%,8%,-10%
CC(C)(C)C(=O)/C(=C\c1ccc([N+](=O)[O-])cc1)n1cncn1,3.2µM*,/,/,/,/,/
OC(CN1CCN(Cc2ccc3c(c2)OCO3)CC1)c1c[nH]c2ccccc12 (stereo not given),?,-10%,-88*,-28%,?,-13%
COc1ccccc1N1CCN(c2ncnc3c2cnn3C)CC1,/,-29%,8,/,?,-15%
CCOCCCn1c(SCC(=O)NC(C)C)nc2ccccc2c1=O,14%,/,-107*,0%,12%,/
CCN(C(=O)Nc1cn(CC(C)C)c(=O)c2ccccc12)c1cc(C)ccc1C,/,1%,-3,/,-1%[46.1 µM],-1%
Cc1cc(C)c[n+](C(C)C(=O)c2ccc(-c3ccccc3)cc2)c1 (stereo not given),-10%,?,-99*,?,-21%,-26%
O=C(NCc1ccco1)c1cc2nc(C3CC3)cc(C(F)(F)F)n2n1,-16%,/,10,1%[46.1 µM],3.5µM*,-25%
O=[N+]([O-])c1ccc(Cl)cc1Sc1nc2ccccc2o1,?,-27%,-8,-4%,-13%,-12%
SMILES,HCV inh,Vaccinia mCherry,HCMV inh,MARV entry inh,LASV entry inh,VACV Venus inh
Cc1nc(Cl)c(C(=O)NCc2ccccc2)c(C)c1Cl,-1%,i,-70*,-5%,-1%,-11%
CCOC(=O)c1c(NC(=O)C2C3C=CC(C3)C2C(=O)O)sc2c1CC(C)(C)OC2 (stereo not given),9%,-3%,-36,19%[46.1 µM],-10%,0%
NC(C(=O)O)c1cccc(O)c1 (stereo not given),/,-15%,/,/,/,-5%
CCN(CC)c1ccc(NC(=O)c2sc3nc(-c4ccccc4)cn3c2C)cc1,/,-7%,-25,/,?,?
Cc1nc2nc(NC(=O)c3cccc(Cl)c3)[nH]n2c(=O)c1Cc1ccccc1,/,-7%,-7,20%[46.1 µM],1%[46.1 µM],-8%
COc1ccc(/C=N/NC(=O)c2c(C)nc3ccc(Cl)cn23)cc1OC,5%,/,-8,/,/,/
CC(=O)Nc1ccc(S(=O)(=O)N2CCc3c(Cl)cccc3C2)cc1,?,-44%,-67*,/,/,-26%
O=C(NCCN1CCCCC1)c1ccc(Cn2c(SCc3ccc(F)cc3)nc3cccnc32)cc1,/,-11%,49,?,/,-19%
O=C(CCc1ccccc1)NNC(=S)NC(=O)c1ccccc1,-2%,-4%,-101*,?,-25%,-10%
O=C(Nc1ccc(NC(=O)c2ccc([N+](=O)[O-])o2)cc1Cl)c1ccco1,?,-22%,-73*,-12%[46.1 µM],0%,-18%
CCOC(=O)c1ccc(NC(=O)CC2C(=O)N(c3ccc(C)cc3)C(=O)N2C2CCCC2)cc1 (stereo not given),/,-12%,-39,/,?,-9%
CCOc1ccc(-c2cn(-c3ccc(C)cc3)c(SCC(=O)Nc3ccc(C)cc3)n2)cc1,/,-18%,11,/,-13%[46.1 µM],-24%
CCC[C@H]1[C@@H](NC(=O)Nc2ccc(C(F)(F)F)cc2)CC[C@@]23CCCN2C(=O)CCC[C@@H]13,/,/,-5,/,/,/
Cc1ccc(Nc2nc(N)nc(CCl)n2)c(C)c1,0.5µM*,/,-103*,/,/,/
CCOc1ccc(C(=O)Nc2nc(C)c(C(=O)OC)s2)cc1,18µM*,i,21,?,24%[46.1 µM],-13%
Clc1cccc(OCCOCCN2CCNCC2)c1Cl,?,?,16,13µM*,3%,-18%
COCCn1c(=NC(=O)c2ccc(S(=O)(=O)N3CCc4ccccc4C3)cc2)sc2cc(S(N)(=O)=O)ccc21,1%,0%,-19,14%,3%,-20%
CN(C)CCNC(=O)/C(=C/c1ccc(-c2cccc([N+](=O)[O-])c2)o1)NC(=O)c1ccccc1,10µM*,-5%,-22,?,?,-14%
